Four compounds from PubChem BioAssay (EPA / NIEHS) can be followed below.

Calls of active or inactive are those of the source. Rule for the calls: active = hit-call score of the fitted dose curve at least 0.9, where 1 is the maximum; inactive = score below 0.9.

Details in all cases: mRNA level, 48 h; actives raise or lower the signal
Read-out in test [1]: Ezrin (EZR), EZR (gene 7430)
Description: LTEA_HepaRG_EZR: Life Technologies and Expression Analysis (LTEA) Assay for Ezrin (EZR) using HepaRG (AID 2283491). The method in brief: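 EZR transcript levels came from Fluidigm qRT-PCR and were normalized to three housekeeping genes after 48 h chemical exposure of HepaRG cells. Dosing used an 8-point half-log series with a 100 uM top concentration in 0.5% DMSO, tested in duplicate; both directions were fitted versus vehicle.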

Read-out in test [2]: Cytochrome P450 3A7 (Homo sapiens) (UniProt P24462)
The experiment in a line: LTEA_HepaRG_CYP3A7: Life Technologies and Expression Analysis (LTEA) Assay for CYP3A7 using HepaRG (AID 2283492). Put shortly: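 Cells were thawed, plated, cultured 48 h, then treated for a further 48 h with chemicals (eight-point half-log series from 100 uM, 0.5% DMSO). RNA was isolated and CYP3A7 expression quantified by qRT-PCR normalised to ACTB, GAPDH and POLR2A.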

Read-out in test [3]: Fatty Acid-Binding Protein 1 (FABP1), FABP1 (gene 2168)
Description: LTEA_HepaRG_FABP1: Life Technologies and Expression Analysis (LTEA) Assay for Fatty Acid-Binding Protein 1 (FABP1) using HepaRG (AID 2283494). Put shortly:
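Differentiated human HepaRG cells exposed 48 h in serum-free induction medium to eight half-log concentrations up to 100 uM (0.5% DMSO), duplicate. FABP1 mRNA by qRT-PCR, normalised to ACTB, GAPDH, POLR2A; bidirectional fitting against DMSO.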

Read-out in test [4]: Cytochrome P450 7A1 (Homo sapiens) (UniProt P22680)
The experiment in a line: LTEA_HepaRG_CYP7A1: Life Technologies and Expression Analysis (LTEA) Assay for Cytochrome P450 7A1 (CYP7A1) using HepaRG (AID 2283496). The method in brief:
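HepaRG cells plated 48 h, then switched to serum-free induction medium and exposed in duplicate for 48 h to 8-point half-log series from 100 uM in 0.5% DMSO. CYP7A1 mRNA by qRT-PCR (TaqMan), normalized to ACTB/GAPDH/POLR2A; bidirectional fit versus DMSO.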

Read-out in test [5]: Glutathione S-Transferase (GSTA2), GSTA2 (gene 2939)
The experiment in a line: LTEA_HepaRG_GSTA2: Life Technologies and Expression Analysis (LTEA) Assay for Glutathione S-Transferase (GSTA2) using HepaRG (AID 2283497). Put shortly:
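Differentiated human HepaRG cells were exposed in duplicate for 48 h in serum-free induction medium, 8 points from 100 uM top in half-log steps, 0.5% DMSO. GSTA2 mRNA was measured by TaqMan qRT-PCR, normalized to ACTB, GAPDH and POLR2A; bidirectional fit versus DMSO.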

Read-out in test [6]: Glutamate-cysteine ligase catalytic (GCLC), GCLC (gene 2729)
Description: LTEA_HepaRG_GCLC: Life Technologies and Expression Analysis (LTEA) Assay for Glutamate-cysteine ligase catalytic (GCLC) using HepaRG (AID 2283498). The method in brief: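 Differentiated HepaRG cells exposed 48 h in serum-free induction medium, eight-point half-log series topping at 100 uM in 0.5% DMSO, duplicates. GCLC mRNA by qRT-PCR normalized to ACTB, GAPDH and POLR2A, fitted bidirectionally versus DMSO.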

Read-out in test [7]: growth arrest and DNA damage 45 (GADD45G), GADD45G (gene 10912)
Description: LTEA_HepaRG_GADD45G: Life Technologies and Expression Analysis (LTEA) Assay for growth arrest and DNA damage 45 (GADD45G) using HepaRG (AID 2283499). Put shortly: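 Human hepatic HepaRG line treated 48 h with chemicals (eight concentrations, half-log steps from 100 uM); transcript induction or repression of GADD45G scored by qRT-PCR versus DMSO vehicle.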

Read-out in test [8]: Glutamate-cysteine ligase regulatory (GCLM), GCLM (gene 2730)
Description: LTEA_HepaRG_GCLM: Life Technologies and Expression Analysis (LTEA) Assay for Glutamate-cysteine ligase regulatory (GCLM) using HepaRG (AID 2283500). The method in brief:
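Differentiated HepaRG cells exposed 48 h in serum-free induction medium to eight half-log concentrations up to 100 uM (0.5% DMSO). GCLM mRNA by TaqMan qRT-PCR, normalized to ACTB, GAPDH and POLR2A; bidirectional fit versus DMSO.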

Read-out in test [9]: Glutathione S-transferase M3 (GSTM3), GSTM3 (gene 2947)
The experiment in a line: LTEA_HepaRG_GSTM3: Life Technologies and Expression Analysis (LTEA) Assay for Glutathione S-transferase M3 (GSTM3) using HepaRG (AID 2283501). Put shortly: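 Changes in GSTM3 expression, an oxidative-stress marker, were scored by bidirectional curve fitting against 0.5% DMSO vehicle. Human HepaRG cultures received chemicals for 48 h in duplicate, highest concentration 100 uM with half-log dilutions.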

Read-out in test [10]: Heat shock 70 kDa protein 1 (HSPA1A), gene 3303
The experiment in a line: LTEA_HepaRG_HSPA1A: Life Technologies and Expression Analysis (LTEA) Assay for Heat shock 70 kDa protein 1 (HSPA1A) using HepaRG (AID 2283502). The method in brief:
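Human HepaRG cells in serum-free induction medium were exposed in duplicate for 48 h to 8 half-log concentrations, highest 100 uM, in 0.5% DMSO. HSPA1A mRNA read by TaqMan qRT-PCR, normalized to ACTB, GAPDH, POLR2A, fitted bidirectionally against DMSO.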

Read-out in test [11]: Hypoxia-inducible factor 1-alpha (Homo sapiens) (UniProt Q16665)
The experiment in a line: LTEA_HepaRG_HIF1A: Life Technologies and Expression Analysis (LTEA) Assay for Hypoxia-inducible factor 1 (HIF1A) Trancription factor using HepaRG (AID 2283503). Put shortly:
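Differentiated HepaRG cells in serum-free induction medium exposed 48 h, in duplicate, to 8-point half-log series from 100 uM in 0.5% DMSO. HIF1A mRNA measured by TaqMan qRT-PCR, normalized to ACTB/GAPDH/POLR2A, fitted bidirectionally versus DMSO.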

Read-out in test [12]: 3-Hydroxy-3-Methylglutaryl-CoA Synthase 2 (HMGCS2), HMGCS2 (gene 3158)
The experiment in a line: LTEA_HepaRG_HMGCS2: Life Technologies and Expression Analysis (LTEA) Assay for 3-Hydroxy-3-Methylglutaryl-CoA Synthase 2 (HMGCS2) using HepaRG (AID 2283504). Put shortly: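 Expression of HMGCS2 in human HepaRG liver cells is measured by qRT-PCR 48 h after dosing (highest 100 uM, half-log series, 0.5% DMSO). Values come from bidirectional concentration-response fitting with DMSO as baseline.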

Read-out in another test: HGF (gene 3082)
Description: LTEA_HepaRG_HGF: Life Technologies and Expression Analysis (LTEA) Assay for Hepatocyte Growth Facto (HGF) using HepaRG (AID 2283505). Put shortly:
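Gain or loss of HGF mRNA in human HepaRG liver cells after 48 h chemical exposure; eight concentrations up to 100 uM with 0.5% DMSO vehicle, quantified by TaqMan qRT-PCR.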

Read-out in test [13]: Insulin Like Growth Factor 1 (IGF1), IGF1 (gene 3479)
Description: LTEA_HepaRG_IGF1: Life Technologies and Expression Analysis (LTEA) Assay for Insulin Like Growth Factor 1 (IGF1) using HepaRG (AID 2283506). Put shortly:
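Differentiated HepaRG cells in serum-free induction medium, exposed 48 h in duplicate to 8 half-log concentrations up to 100 uM in 0.5% DMSO. IGF1 mRNA by Fluidigm qRT-PCR, normalised to ACTB, GAPDH and POLR2A.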

Read-out in test [14]: Intercellular Adhesion Molecule 1 (ICAM1), ICAM1 (gene 3383)
The experiment in a line: LTEA_HepaRG_ICAM1: Life Technologies and Expression Analysis (LTEA) Assay for Intercellular Adhesion Molecule 1 (ICAM1) using HepaRG (AID 2283507). Put shortly:
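Gain or loss of transcript in HepaRG hepatic cells is quantified by qRT-PCR after 48 h chemical exposure (up to 100 uM, half-log steps), with DMSO as baseline.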

Read-out in test [15]: Insulin-like growth factor-binding protein 1 (IGFBP1), IGFBP1 (gene 3484)
The experiment in a line: LTEA_HepaRG_IGFBP1: Life Technologies and Expression Analysis (LTEA) Assay for Insulin-like growth factor-binding protein 1 (IGFBP1) using HepaRG (AID 2283508). Put shortly:
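mRNA induction or loss was quantified by qRT-PCR after 48 h chemical exposure of human HepaRG cells, with 0.5% DMSO as vehicle and baseline. Concentration-response over eight points up to 100 uM.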

Read-out in test [16]: Interleukin 6 (IL6), IL6 (gene 3569)
The experiment in a line: LTEA_HepaRG_IL6: Life Technologies and Expression Analysis (LTEA) Assay for Interleukin 6 (IL6) using HepaRG (AID 2283509). Put shortly: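 HepaRG cells exposed in duplicate for 48 h to eight half-log concentrations, top 100 uM, in 0.5% DMSO serum-free induction medium. mRNA measured by qRT-PCR, normalized to ACTB, GAPDH and POLR2A. Bidirectional fit versus DMSO.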

Read-out in test [17]: Interleukin 6 Receptor (IL6R), IL6R (gene 3570)
The experiment in a line: LTEA_HepaRG_IL6R: Life Technologies and Expression Analysis (LTEA) Assay for Interleukin 6 Receptor (IL6R) using HepaRG (AID 2283510). Put shortly:
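Differentiated HepaRG cells, plated 48 h, then exposed in duplicate for 48 h in serum-free induction medium to 8 half-log concentrations (top 100 uM, 0.5% DMSO). IL6R mRNA measured by TaqMan qRT-PCR, normalized to ACTB/GAPDH/POLR2A; bidirectional fit vs DMSO.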

Read-out in test [18]: Cytochrome P450 4A22 (Homo sapiens) (UniProt Q5TCH4)
The experiment in a line: LTEA_HepaRG_CYP4A22: Life Technologies and Expression Analysis (LTEA) Assay for Cytochrome P450 4A22 (CYP4A22) using HepaRG (AID 2283495). The method in brief: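 Cryopreserved HepaRG cells, plated and cultured 48 h, then switched to serum-free induction medium and treated 48 h (duplicates, up to 100 uM, half-log steps, 0.5% DMSO). Expression change of CYP4A22 was fitted bidirectionally against vehicle.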

Cytochrome P450 3A7 (Homo sapiens), sequence (P24462 whole entry, looked up): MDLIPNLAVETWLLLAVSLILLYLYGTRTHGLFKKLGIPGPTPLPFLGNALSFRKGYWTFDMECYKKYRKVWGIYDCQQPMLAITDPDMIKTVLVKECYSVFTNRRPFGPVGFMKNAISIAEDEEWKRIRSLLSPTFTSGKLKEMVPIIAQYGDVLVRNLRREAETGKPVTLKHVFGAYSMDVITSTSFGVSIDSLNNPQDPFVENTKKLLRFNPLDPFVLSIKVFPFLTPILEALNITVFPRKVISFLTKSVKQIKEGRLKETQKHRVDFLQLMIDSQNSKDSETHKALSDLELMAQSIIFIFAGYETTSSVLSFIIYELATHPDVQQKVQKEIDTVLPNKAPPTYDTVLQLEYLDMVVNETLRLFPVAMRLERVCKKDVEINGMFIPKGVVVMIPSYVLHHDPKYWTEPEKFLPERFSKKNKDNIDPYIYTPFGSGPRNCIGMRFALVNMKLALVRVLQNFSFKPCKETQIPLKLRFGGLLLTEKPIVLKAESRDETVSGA
Hypoxia-inducible factor 1-alpha (Homo sapiens), sequence (Q16665 whole entry, looked up): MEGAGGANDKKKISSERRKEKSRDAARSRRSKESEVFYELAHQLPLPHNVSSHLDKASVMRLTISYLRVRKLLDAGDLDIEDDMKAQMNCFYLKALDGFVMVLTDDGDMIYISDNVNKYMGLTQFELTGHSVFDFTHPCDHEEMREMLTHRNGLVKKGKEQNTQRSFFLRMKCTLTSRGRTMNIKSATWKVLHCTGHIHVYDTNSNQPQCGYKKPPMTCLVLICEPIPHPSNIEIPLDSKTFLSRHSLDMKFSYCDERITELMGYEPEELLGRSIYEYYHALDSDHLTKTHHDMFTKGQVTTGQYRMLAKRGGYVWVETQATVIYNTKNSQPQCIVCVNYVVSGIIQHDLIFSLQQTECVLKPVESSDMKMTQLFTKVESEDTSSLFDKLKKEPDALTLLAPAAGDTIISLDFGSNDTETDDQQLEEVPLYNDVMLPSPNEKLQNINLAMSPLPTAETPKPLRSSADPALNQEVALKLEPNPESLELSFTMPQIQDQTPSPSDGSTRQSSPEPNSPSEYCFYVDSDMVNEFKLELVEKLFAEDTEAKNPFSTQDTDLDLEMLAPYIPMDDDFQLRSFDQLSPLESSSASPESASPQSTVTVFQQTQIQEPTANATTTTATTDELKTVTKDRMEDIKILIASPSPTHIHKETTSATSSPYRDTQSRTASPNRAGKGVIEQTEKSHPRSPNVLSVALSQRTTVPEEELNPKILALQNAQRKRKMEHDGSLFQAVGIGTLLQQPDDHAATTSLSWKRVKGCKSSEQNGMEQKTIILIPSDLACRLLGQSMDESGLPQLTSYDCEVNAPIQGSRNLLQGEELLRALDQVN

For `Oc1cc2ccccc2c2ccccc12`, the compound was called inactive in test [1], in test [2], in [3], in [5], in [6] and in [7]. Also, the call (in test [8]; in [9]; in test [10]; in [11]; in test [12]; in the test with HGF (gene 3082)) was inactive. Also, the call in test [13], in test [14], in [15], in [16] and in test [17] was inactive. Further, in [4], the AC50 (in general, the concentration giving half of the maximal activity seen) was 3.01 µM (active).
Consider `CCCCCCCCC(=O)O`, for which the call in test [1], in [2], in test [3], in test [4], in test [5] and in [6] was inactive. In addition, the call in [7], in test [8], in test [9], in [10], in test [11] and in [12] was inactive. In addition, the compound was called inactive (with HGF (gene 3082); in test [13]; in [15]; in [16]; in [17]).
With `CC1=C(/C=C/C(C)=C/C=C/C(C)=C/C(=O)O)C(C)(C)CCC1`, the AC50 in test [1] was 0.495 µM (active); in [3] it was 13.6 µM (active); in [18] it was 10.2 µM (active); in test [4], 29.6 µM (active); in test [5], 5.61 µM (active); in test [8] it was 25.8 µM (active). Moreover, the AC50 in test [12] was 23.9 µM (active); in test [13], 31.8 µM (active). Also, the compound was classed as inactive (in test [6]; in [7]; in test [9]; with HGF (gene 3082); in test [15]; in [16]).
With `C[C@@H]1C[C@H]2[C@@H]3CCC4=CC(=O)C=C[C@]4(C)[C@@]3(F)[C@@H](O)C[C@]2(C)[C@@]1(O)C(=O)COP(=O)(O)O`, the outcome in test [1], in test [2], in test [3], in [4], in [5] and in [6] was inactive. The result in [7], in test [8], in test [9], in test [10], in [11] and in test [12] was inactive. Moreover, the outcome (in the test with HGF (gene 3082); in test [13]; in [15]; in test [16]; in test [17]) was inactive.
